# Results taken from PubChem BioAssay (NCATS).
# “And” between values parts separate entries of the source, which are not always exact repeats. Equal values may be shown once. Inconclusive results are not listed. Where a structure was tested more than once in an assay, its records may differ in their call. The source made the active and inactive calls. The call rests on the fitted dose curve; in most records, active means well fitted inhibition curve with a large enough effect; inconclusive means small, poorly fitted or top-dose-only effect; inactive means flat fitted curve, though single readings scatter.
# Assay: Drug repurposing screens with cells derived from glioblastoma tumor samples (AID 1345199); further: nearly all actives have a fitted effect of over 40% in size
# Settings: GBM patient neurospheres viability, ATP luminescence, 48 h; at 46.1 µM (top of the series); tumour line C
# Procedure, shortened: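 Four patient lines of CD133+ GBM neurospheres were screened at several concentrations; hits were retested in those lines plus three slower-growing GBM lines, using 48-hour treatment and ATP-based viability.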
# On the % scale 0 is the no-effect control and ±100 the full control effect; potency means the concentration at half of the fitted maximal effect.
row,Structure (SMILES),"activity, negative = cell killing"
1,CO[C@@H]1[C@@H](O[C@@H]2O[C@H](C)[C@@H](O[C@H]3C[C@@](C)(O)[C@@H](OC(=O)CC(C)C)[C@H](C)O3)[C@H](N(C)C)[C@H]2O)[C@@H](CC=O)C[C@@H](C)[C@@H](O)/C=C/C=C/C[C@@H](C)OC(=O)C[C@H]1O,-11.8% (inactive) and -30.6% (inactive)
2,NCCCNCCCCNC(=O)C(O)NC(=O)CCCCCCN=C(N)N (stereo not drawn),-21.3% (inactive)
3,CCOC(=O)COc1ccc2c(=O)cc(-c3ccccc3)oc2c1,-1.42% (inactive) and -17.4% (inactive)

# Same assay, conditions: GBM patient neurospheres viability, ATP luminescence, 48 h; tumour line A
row,Structure (SMILES),Potency
1,CO[C@@H]1[C@@H](O[C@@H]2O[C@H](C)[C@@H](O[C@H]3C[C@@](C)(O)[C@@H](OC(=O)CC(C)C)[C@H](C)O3)[C@H](N(C)C)[C@H]2O)[C@@H](CC=O)C[C@@H](C)[C@@H](O)/C=C/C=C/C[C@@H](C)OC(=O)C[C@H]1O,12.6 µM (active)
2,O=C(CCCN1CCC(n2c(=S)[nH]c3ccccc32)CC1)c1ccc(F)cc1,8.91 µM (active)
3,CCCCCCCCCCCCCCCC(=O)O[C@@H]1CC(C)=C(/C=C/C(C)=C/C=C/C(C)=C/C=C/C=C(C)/C=C/C=C(C)/C=C/C2=C(C)C[C@@H](OC(=O)CCCCCCCCCCCCCCC)CC2(C)C)C(C)(C)C1,11.2 µM (active)
4,Cc1cccc(C)c1N(CCCc1cccnc1)C(=O)C(C)N (stereo not drawn),11.2 µM (active)
5,CCC(C)C(C(=O)OCC[N+](C)(CC)CC)c1ccccc1 (stereo not drawn),11.2 µM (active)
